Experimental data: PubChem BioAssay AID2654 (Johns Hopkins Ion Channel Center, 2010)
Entries with a potency or affinity are not part of this list. Calls of active or inactive are those of the source.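 Rule for the calls: active = increase of the KCNQ2 potassium channel current at -35 mV by at least one tested dose; inactive = no tested dose increases that current.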

These compounds were tested against Potassium voltage-gated channel subfamily KQT member 2 (Rattus norvegicus) (UniProt O88943) (assay: retigabine-insensitive KCNQ2 potentiators, concentration-response, dose response, cell-based, retigabine-insensitive compounds (AID 2654)). Settings: KCNQ2-CHO cells, automated patch clamp current potentiation; at 30 µM (top of the series).
Potassium voltage-gated channel subfamily KQT member 2 (Rattus norvegicus), sequence (O88943 whole entry, looked up): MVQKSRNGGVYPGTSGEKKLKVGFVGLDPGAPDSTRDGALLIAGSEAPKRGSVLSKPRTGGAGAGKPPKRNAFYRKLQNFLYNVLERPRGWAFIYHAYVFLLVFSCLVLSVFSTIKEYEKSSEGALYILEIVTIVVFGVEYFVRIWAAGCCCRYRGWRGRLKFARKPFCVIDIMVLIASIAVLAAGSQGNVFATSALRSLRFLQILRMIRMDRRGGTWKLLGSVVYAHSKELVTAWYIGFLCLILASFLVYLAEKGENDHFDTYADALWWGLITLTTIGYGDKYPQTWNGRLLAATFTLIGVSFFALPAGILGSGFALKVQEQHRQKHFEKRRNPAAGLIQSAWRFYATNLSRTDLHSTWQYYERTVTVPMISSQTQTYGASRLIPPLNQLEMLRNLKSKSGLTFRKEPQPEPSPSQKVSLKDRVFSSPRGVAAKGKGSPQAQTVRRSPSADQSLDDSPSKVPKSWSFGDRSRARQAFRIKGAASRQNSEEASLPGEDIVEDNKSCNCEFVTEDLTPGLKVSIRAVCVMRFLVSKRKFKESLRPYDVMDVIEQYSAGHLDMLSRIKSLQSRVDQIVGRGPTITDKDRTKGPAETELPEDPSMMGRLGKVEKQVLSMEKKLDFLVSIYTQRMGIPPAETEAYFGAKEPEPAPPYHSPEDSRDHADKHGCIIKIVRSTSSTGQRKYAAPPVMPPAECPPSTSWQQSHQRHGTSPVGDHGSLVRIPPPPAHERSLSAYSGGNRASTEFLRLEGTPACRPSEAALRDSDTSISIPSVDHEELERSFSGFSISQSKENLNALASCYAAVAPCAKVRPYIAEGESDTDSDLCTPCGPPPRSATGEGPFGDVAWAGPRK

outcome, inactive:
Cc1ccc(NC(=O)Nc2cccnc2)c(C)c1
Cc1ccc(C)c(NC(=O)Nc2cccnc2)c1
CC(CCc1ccccc1)NC(=S)Nc1cccnc1 (stereo not drawn)
S=C(Nc1ccc(Cl)cc1)Nc1cccnc1
COc1ccc(NC(=S)Nc2cccnc2)c(OC)c1
Cc1cncc(NC(=O)NCc2ccc(Cl)cc2Cl)c1
COc1ccc(NC(=O)Nc2cccnc2)c(OC)c1
Cc1cc(NC(=O)NCc2ccc(Cl)cc2Cl)cnc1Br
Fc1ccc(NC(=S)Nc2cccnc2)c(Cl)c1
Cc1ccnc(NC(=O)Nc2cccc(F)c2)c1
O=C(Nc1cccnc1)N1CCOCC1
Cc1cc(NC(=O)Nc2cccc(F)c2)cnc1Cl
O=C(Nc1cccnc1)Nc1ccc(Cl)cc1Cl
Cc1ccc(NC(=S)Nc2cccnc2)cc1
S=C(NCc1ccco1)Nc1cccnc1
O=C(NCC(F)(F)F)Nc1cccnc1
O=C(Nc1cccnc1)Nc1ccc2c(c1)OCCO2
S=C(Nc1cccnc1)NC1CCCCCCC1
Cc1ccc(CNC(=S)Nc2cccnc2)cc1
COc1ccc(Cl)cc1NC(=S)Nc1cccnc1
O=C(Nc1cccnc1)N(CC1CC1)c1ccccc1
COc1ccc(C)cc1NC(=O)Nc1cccnc1
Fc1ccc(NC(=S)Nc2cccnc2)cc1
S=C(NCC1CCCCC1)Nc1cccnc1
Fc1ccc(NC(=S)Nc2cccnc2)c(F)c1
COc1cccc(NC(=O)Nc2cccnc2)c1
Cc1ccc(Cl)cc1NC(=O)Nc1cccnc1
O=C(Nc1cccc(F)c1)Nc1nccs1
